# Bioassay records from PubChem.
# Most compounds without a hit are left out; they make up all but 2.5% or so of the library.
# Cruzain inh noDet: cruzain (T. cruzi) inhibition without detergent | AID 1476 | purified cruzain, Z-FR-AMC fluorescence, no detergent | 2.3% of 200,000 active | Potency, µM, inactives show max response, negative = inhibition, actives largely listed as inhibitors | P25779;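 note: plate controls were enzyme without inhibitor for no effect and buffer without enzyme for full effect; nearly all actives have a fitted effect of over 40% in size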
# Target sequence (P25779 123-467 limits assumed): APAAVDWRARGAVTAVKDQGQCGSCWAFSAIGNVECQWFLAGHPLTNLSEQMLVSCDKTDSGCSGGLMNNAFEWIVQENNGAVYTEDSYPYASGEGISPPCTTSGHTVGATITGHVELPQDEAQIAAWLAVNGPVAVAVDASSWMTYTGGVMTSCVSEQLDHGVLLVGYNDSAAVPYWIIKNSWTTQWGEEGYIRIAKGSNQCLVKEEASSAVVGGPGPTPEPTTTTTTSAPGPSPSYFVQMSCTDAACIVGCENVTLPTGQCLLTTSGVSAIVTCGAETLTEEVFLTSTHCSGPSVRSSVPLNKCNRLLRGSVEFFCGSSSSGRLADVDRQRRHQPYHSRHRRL
#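 Purified cruzain at 1.5 nM, pre-incubated 15 min with compound at room temperature in 100 mM sodium acetate pH 5.5, 5 mM DTT, 0.00005% Triton X-100. Reaction started with 2 uM Z-FR-AMC; AMC fluorescence increase over 60 s gives rate.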
# Cruzain inh Det: blocks cruzain activity in presence of Triton detergent | Potency, µM, for inactives: max response, negative = inhibition, hits mostly inhibitors | AID 1478 | P25779 | purified cruzain, Z-FR-AMC fluorescence, 0.01% Triton | 0.43% of 200,000 active;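 note: plate controls were neutral wells for no effect and buffer without enzyme for full effect; nearly all actives have a fitted effect of over 40% in size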
#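 Read-out: AMC fluorescence (360 nm excitation, 450 nm emission), four reads over 2 min, first-to-third difference used. Conditions: cruzain 1.5 nM, Z-FR-AMC 2 uM, pH 5.5 acetate, 5 mM DTT, 0.01% Triton X-100.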
# Starred values were filed as active, the others as inactive; ? = inconclusive. Calls come from the whole dose curve; as a rule, active = well fitted curve in the direction sought with a large enough effect; inconclusive = small, poorly fitted or top-dose-only effect, or another doubt; inactive = no such curve, though single readings can be large; an effect the other way counts as inactive or inconclusive. Potency is the fitted concentration of half-maximal effect.
SMILES,Cruzain inh noDet,Cruzain inh Det
CNC1=C(Cl)C(=O)c2ccncc2C1=O,-9.8%,-4.0%
Cc1ccc(OC(=O)CSc2nnc(-c3ccc4c(c3)OCO4)o2)c(C)c1,-4.5%,-4.4%
O=c1c(CCc2ccccc2)nc2cncnc2n1-c1ccccc1,-1.8%,-8.6%
CC(C)n1c(=O)c2c(O)cc(=O)oc2c2ccccc21,25.1µM*,1.5%
CCOC(=O)C1CCN(c2nc(-c3ccccc3)nc3c2oc2ccccc23)CC1,20µM*,-10.1%
CCOc1ccc(CNC(=O)CSc2nnc(C)c3c(C)n(-c4ccccc4)nc23)cc1,18.9%,-7.4%
Oc1c(Cl)c(Cl)c(Cl)c(Cl)c1Cl (tested in a mixture with another compound),-0.8%,1.4%
COc1ccc(OC)c(NC(=O)c2cnc(Nc3ccc(C)c(Cl)c3)c3ccccc23)c1,6.31µM*,-4.1%
O=C1/C(=C/c2cccnc2)SC(=S)N1c1ccccc1,9.9%,-6.9%
CCn1c2ccccc2c2cc(/C=N/n3c(C)nnc3C)ccc21,?,-16.3%
Cc1ccc(C(=O)NC(=S)Nc2ccc(-c3cc4ccccc4oc3=O)cc2)c(C)c1,?,-1.4%
COc1cc2c(cc1NC(=O)COC(=O)[C@@H](NC(=O)c1ccccc1F)C(C)C)oc1ccccc12,?,-10.4%
Cc1cccc(-n2nc(C(=O)Nc3ccccc3)n3c(=O)cc(-c4ccccc4)nc23)c1,7.94µM*,-0.7%
COC(=O)c1cccc(NC(=O)c2cc3sccc3n2C)c1,25.1µM*,-17.4%
COc1ccc(NC(=O)C2CCN(C(=O)c3sc4nc[nH]c(=O)c4c3C)CC2)cc1Cl,-4.1%,-2.4%
CCOc1cccc2cc(C(=O)N3CCc4ccccc43)c(=O)oc12,15.8µM*,2.5%
O=C(C1=NN(c2ccccc2)C2C(=O)N(c3ccc(Cl)cc3)C(=O)C12)c1ccccc1 (centres undefined),10µM*,-1.9%
COc1ccccc1[C@@H]1C(c2cccc(C)c2)=NN(c2ccc(Br)cc2)[C@H]1C(=O)N1CCOC1=O,10µM*,-3.2%
Cn1c(=NC(=O)c2ccc(S(=O)(=O)N3CCCc4ccccc43)cc2)sc2cc(S(C)(=O)=O)ccc21,-11.2%,-5.5%
Cc1csc2nc(COc3ccc(NC(=O)COc4ccccc4F)cc3)cc(=O)n12,-0.2%,-1.2%
O=C(Nc1ccc(-c2noc(-c3ccccc3F)n2)cc1)c1cccs1,20µM*,0.5%
CN(C)c1oc(-c2ccc(OCc3ccc(Cl)cc3)cc2)nc1C#N,20µM*,?
Cc1cccc(NC(=O)NCc2ccc3c(c2)cc(C)n3C)c1,7.94µM*,5.7%
CCOc1ccc(NS(=O)(=O)c2ccc3[nH]cc(C(=O)NCCc4ccccc4)c(=O)c3c2)cc1,14.1%,-2.2%
CCOC(=O)c1ccc(CN(Cc2ccc(Cl)cc2Cl)S(=O)(=O)c2ccc(F)c(C)c2)cc1,8.7%,0.3%
SMILES,Cruzain inh noDet,Cruzain inh Det
COc1ccc(/C=C/C(=O)Oc2ccc(/C=N\NC(=O)c3ccc(F)cc3)cc2)cc1,7.94µM*,0.0%
CN(C)S(=O)(=O)c1ccc(NC(=O)c2cc(F)c(F)cc2Cl)cc1,10.5%,-3.6%
Cc1ccc(OCC(=O)OCc2cc(=O)n3c(C)csc3n2)cc1,-12.0%,-4.1%
Cc1ccc(-n2nnnc2SCc2nc3sc(C)c(C)c3c(=O)[nH]2)cc1,?,-0.9%
COc1ccc(OC)c(Nc2nc(C3CC3)nc3c2nnn3Cc2ccccc2)c1,-4.6%,-10.1%
Cc1ccc2nc(-c3ccc(NC(=O)CCN4C(=O)c5ccccc5C4=O)cc3)sc2c1,?,4.1%
Cc1cccc(OCCn2cc(/C=N/NC(=O)c3ccncc3)c3ccccc32)c1,?,-7.5%
CC(C)(C)C(=O)NCCCc1nc2ccccc2n1CCCOc1ccc(Cl)cc1,?,-5.1%
COc1ccc(Nc2nnc(SCc3cc([N+](=O)[O-])cc4c3OCOC4)s2)cc1,20µM*,0.1%
COc1cccc(NC(=O)C(Sc2nnc3ccccn23)c2ccccc2)c1 (centres undefined),-4.8%,-3.4%
COc1ccc(C(=S)N2CCNCC2)cc1,-3.8%,-5.3%
COc1ccc(C2=NS(=O)(=O)N(C)C(C(=O)Nc3ccc(OC(F)(F)F)cc3)=C2)cc1,10µM*,-3.9%
CCCOc1ccc(CN(C(=O)c2nc(SC(C)C)ncc2Cl)C2CCS(=O)(=O)C2)cc1 (centres undefined),?,-6.7%
COc1ccc(NC(=O)c2cccc(N3CCCS3(=O)=O)c2)c(OC)c1,-0.2%,1.1%
CN(CCOc1ccc(-c2ccn(S(=O)(=O)c3cccc4ccccc34)n2)cc1)c1ccccn1,25.1µM*,-0.7%
Cc1ccc2[nH]c(=O)c(CN(Cc3ccccc3)Cc3nnnn3C3CCCC3)cc2c1,11.6%,-11.7%
CCOC(=O)N1CCN(CCC(=O)c2ccc(Cl)cc2)CC1,12.6µM*,14.1µM*
COc1cccc(NC(=S)/C(=C(\[O-])c2ccc(C)c([N+](=O)[O-])c2)[n+]2ccccc2)c1,25.1µM*,-9.8%
O=C(CC1S/C(=N/N=C/c2cccs2)NC1=O)Nc1ccc(Cl)c(Cl)c1 (centres undefined),20µM*,-5.0%
N#C/C(C(=O)Oc1ccccc1)=C1/Nc2ccccc2-c2ccccc21,12.6µM*,2.4%
O=C1CSC(c2cn(-c3ccccc3)nc2-c2ccc3c(c2)OCCO3)N1CCN1CCOCC1 (centres undefined),?,-0.6%
O=[N+]([O-])c1cc(S(=O)(=O)N2CCCC2)ccc1NN=C1CCCCC1,18.6%,0.6%
CN1/C(=C\C(=O)c2cccs2)C(C)(C)c2ccccc21,9.7%,-10.2%
Nc1cccc(C2=Nc3cccc4cccc(c34)N2)c1,7.94µM*,-2.6%
O=C(CSc1ccccc1)Nc1ccc(N2CCN(c3ccccc3)CC2)c(F)c1,12.6µM*,9.0%
SMILES,Cruzain inh noDet,Cruzain inh Det
CCc1ccc(OCC(=O)NCCN(C)C)c(Br)c1,-3.2%,-0.7%
COc1ccc(-c2c3c(nc4sc5c(=O)[nH]c(C)nc5c24)CCC3)cc1,-27.0%,2.0%
COC(=O)c1cccc(C23CC4(C2)[C@H](CN(Cc2ccc(C(F)(F)F)cc2)[C@@H]4c2ccccc2)C3c2ccccc2)c1 (some centres undefined),-29.5%,0.2%
CCC(=O)Nc1ccc(Nc2ccccc2)cc1,-9.8%,0.1%
O=C(NCCSCc1ccccc1)C1CCN(S(=O)(=O)Cc2ccccc2)CC1,12.8%,-1.8%
O=C(Oc1ccc(N(Cc2cccs2)C2=NS(=O)(=O)c3ccccc32)cc1)c1ccccc1,?,1.7%
CC(NC(=O)C1CCN(C(=O)c2ccc(-n3ccc4ccccc43)s2)CC1)c1ccccc1 (centres undefined),13.5%,-1.4%
Cc1ccc(CSc2nc(=O)c3c(C)cc(C)nc3n2C2CC2)cc1,1.6%,-2.2%
C/C(=N\Nc1nnc(-c2ccccc2)c(-c2ccccc2)n1)c1cccc([N+](=O)[O-])c1,?,-5.6%
CCC(=O)NCCC1CCc2ccc3c(c21)CCO3 (centres undefined),?,4.2%
O=c1c2ccccc2nc(SCc2ccc([N+](=O)[O-])cc2)n1-c1ccccc1,?,0.1%
Cc1ccc(C)c2sc(NC(=O)c3ccc(N4C(=O)CCC4=O)cc3)nc12,20µM*,1.7%
O=C(N/N=C/c1ccc([N+](=O)[O-])o1)c1cc(-c2cccc(Br)c2)nc2ccccc12,?,-3.3%
CCOc1ccc(C(=O)Nc2cccc(NC(=O)c3ccco3)c2)cc1Cl,-3.5%,-9.4%
